High-throughput results: PubChem BioAssay, National Center for Advancing Translational Sciences (NCATS)
SMN2 splice enh: increases expression of the SMN2 splice variant; HEK293 SMN2-luciferase splicing reporter, luminescence, 30-36 h; Potency, µM (doses to about 46.1 µM), hits mostly activators; hit rate 2.8% among 210,000; further: nearly all actives have a fitted effect of over 55% in size
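qHTS luciferase splicing reporter: luminescence rises when SMN2 exon 7 is included in transfected HEK293 cells. Compound exposure lasted 30-36 h at 37C, with 4.5 mM final sodium butyrate as control, followed by a ONE-Glo read.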
ELG1 genotoxic: induces genotoxicity in HEK293T cells with luciferase-tagged ELG1 | hit rate 1.3% among 330,000 | AID 504466 | Potency, µM (highest dose often 46 µM), hits mostly activators | HEK293T ELG1-luciferase reporter, luminescence, 16 h; further: nearly all actives have a fitted effect of over 60% in size
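HEK293T cells expressing luciferase-tagged ELG1 were treated with compound or DMSO for 16 hr at 37°C. Luciferase activity was then read after 30 min with ONE-Glo at room temperature; rising signal flags genetic stress.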
Rab9 promoter act: Rab9 promoter activation | Potency, µM (titrated, usually from 9.22 µM), actives largely listed as activators | AID 485297 | Huh7 Rab9 promoter-luciferase reporter, luminescence, 24 h | hit rate 2.8% among 320,000; further: nearly all actives have a fitted effect of over 60% in size
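Cells were plated at 1500 per well in reduced-serum medium with 10% FBS and left 2 h. Compound in DMSO was then added for 24 h at 37 °C. Reporter signal was read by luminescence after 10 min with luciferase detection reagent.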
Luc counter: counter-screen: inhibitors of Kinase-Glo firefly luciferase. Q27757. Kinase-Glo luciferase, ATP luminescence, 8 min. Potency, µM (series often up to 38.3 µM), usual class: inhibitors. hit rate 0.28% among 200,000. AID 1379; further: nearly all actives have a fitted effect of over 60% in size
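Kinase-Glo luciferase light output from ATP and luciferin was measured with 10 uM ATP, within the enzyme's linear range. Buffer: 50 mM imidazole pH 7.2, 50 mM KCl, 7 mM MgCl2, 0.01% Tween 20, 0.05% BSA; luminescence read after 8 min at ambient temperature.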
NPC1 prom act: activates the NPC1 promoter | Huh7 NPC1 promoter luciferase reporter, 24 h | Potency, µM (top dose mostly 9.22 µM), actives largely listed as activators | hit rate 2.4% among 320,000; further: nearly all actives have a fitted effect of over 60% in size
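Readout is luciferase luminescence, reflecting NPC1 promoter activation in stably transfected Huh7 cells after 24 h compound exposure at 37 °C in reduced-serum medium with 10% FBS.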
FLuc counter: inhibits or activates purified firefly luciferase, miR-21 counter-screen; purified FLuc, Km substrates, luminescence inhibition; Potency, µM (highest dose often 57.5 µM), most hits filed as inhibitors; hit rate 6.9% among 360,000; further: nearly all actives have a fitted effect of over 55% in size
Target sequence (P08659 whole entry, looked up): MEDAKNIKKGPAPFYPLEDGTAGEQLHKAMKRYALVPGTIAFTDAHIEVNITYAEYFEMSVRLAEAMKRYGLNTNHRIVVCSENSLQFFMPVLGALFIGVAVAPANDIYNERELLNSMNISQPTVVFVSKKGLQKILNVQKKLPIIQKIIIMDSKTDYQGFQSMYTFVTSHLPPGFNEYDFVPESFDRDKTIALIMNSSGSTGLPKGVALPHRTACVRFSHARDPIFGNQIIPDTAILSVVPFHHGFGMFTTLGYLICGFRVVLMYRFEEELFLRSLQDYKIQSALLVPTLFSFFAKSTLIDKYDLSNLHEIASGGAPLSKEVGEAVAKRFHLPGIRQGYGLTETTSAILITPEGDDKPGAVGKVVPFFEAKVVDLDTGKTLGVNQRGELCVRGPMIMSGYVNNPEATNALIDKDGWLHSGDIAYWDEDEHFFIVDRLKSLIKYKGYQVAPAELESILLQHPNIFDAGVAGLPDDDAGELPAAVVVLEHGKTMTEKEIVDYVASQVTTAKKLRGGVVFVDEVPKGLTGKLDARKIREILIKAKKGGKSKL
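Purified P. pyralis luciferase (10nM final) with 10uM D-luciferin and 10uM ATP (Km levels) in 50mM Tris acetate pH 7.5, 10mM Mg acetate, 0.01% Tween-20, 0.05% BSA; qHTS 6-point titration, ~60 µM downward; luminescence read.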
Numbers stand for hits; [ ] = dose if it differs, or a comment. Shown are actives, neighbours in structure and some others; about 7.5% of the full set was active somewhere. The call rests on the fitted dose curve; in most records, active means well fitted curve in the direction sought with a large enough effect; inconclusive means small, poorly fitted or top-dose-only effect, or another doubt; inactive means no such curve, though single readings can be large; an effect the other way counts as inactive or inconclusive.

What do the screens show for `ClCc1ccccn1`?
SMN2 splice enh: inactive

Results for O=C(CSc1nnc(NC(=O)c2ccccc2[N+](=O)[O-])s1)NCc1ccco1 ?
ELG1 genotoxic: inactive; Rab9 promoter act: inactive; NPC1 prom act: inactive; FLuc counter: 13µM

What do the screens show for `O=C(Nc1ccc2c(c1)OCO2)c1cccn(Cc2cccc(F)c2)c1=O`?
FLuc counter: 27µM

Results for O=C(O)CNC(=O)c1ccc([As](=O)(O)O)cc1 ?
SMN2 splice enh: inactive[9.22 µM]; Luc counter: inactive[7.66 µM]

Results for Cc1ccc(OCCOc2cccc(C=C3C(=O)NC(=O)NC3=O)c2)c(C)c1 ?
ELG1 genotoxic: inconclusive; Rab9 promoter act: 0.13µM; NPC1 prom act: 0.089µM; FLuc counter: 7.6µM

What do the screens show for `O=C(Nc1ccc2nc(SCC(=O)N3CCOCC3)sc2c1)c1ccc(Cl)cc1`?
FLuc counter: 10.7µM

What do the screens show for `O=C(COC(=O)Cc1ccccc1)Nc1ccc(SC(F)F)cc1`?
SMN2 splice enh: inactive; ELG1 genotoxic: inactive; Rab9 promoter act: inactive; Luc counter: inactive; NPC1 prom act: inactive; FLuc counter: 19µM

How did O=C(Nc1ccc(OC(=O)N2CCCCC2)cc1)N1CCOCC1 do in these assays?
ELG1 genotoxic: inactive; Rab9 promoter act: inactive; Luc counter: inactive; NPC1 prom act: inactive; FLuc counter: inactive

How did CN(C)c1ccc(CCN2CCOCC2)cc1 do in these assays?
ELG1 genotoxic: inconclusive; Rab9 promoter act: inactive; NPC1 prom act: inactive; FLuc counter: 16.9µM

Results for O=C(Nc1ccon1)c1cccn(Cc2ccccc2)c1=O ?
FLuc counter: inactive

What do the screens show for `CC(C)(C)c1cc(C#N)cc(Br)c1OP(=O)(Oc1c(Br)cc(C#N)cc1C(C)(C)C)c1ccccc1`?
SMN2 splice enh: inactive[9.22 µM]; Luc counter: inactive[7.66 µM]

Results for CN1/C(=C\C=C\C2=[N+](C)c3ccc4ccccc4c3C2(C)C)C(C)(C)c2ccccc21 ?
SMN2 splice enh: inactive; ELG1 genotoxic: inactive; Rab9 promoter act: inactive; Luc counter: inconclusive; NPC1 prom act: inactive; FLuc counter: 13µM

How did Cc1ccccc1-n1c(O)c(/C=N/NC(=O)c2ccccc2O)c(=O)[nH]c1=S do in these assays?
ELG1 genotoxic: inactive; Rab9 promoter act: inactive; NPC1 prom act: inactive; FLuc counter: 11µM

How did C=CCN1C(=O)/C(=C/c2ccc(Br)s2)C(=O)NC1=S do in these assays?
ELG1 genotoxic: inconclusive; Rab9 promoter act: inactive; NPC1 prom act: inactive; FLuc counter: inconclusive

How did Clc1ccccc1Nc1ncnc(-n2cccc2)n1 do in these assays?
SMN2 splice enh: inconclusive; ELG1 genotoxic: inconclusive; Rab9 promoter act: 3.5µM; Luc counter: inactive; NPC1 prom act: 2.8µM; FLuc counter: 7.6µM

Results for CSc1ccc2c(c1)c(CCN)c(C)n2Cc1ccccc1Cl ?
SMN2 splice enh: inactive[9.22 µM]; Luc counter: inactive[7.66 µM]

Results for CN1C(=O)/C(=C/c2ccc(Cl)s2)C(=O)NC1=S ?
ELG1 genotoxic: inactive; Rab9 promoter act: inactive; NPC1 prom act: inactive; FLuc counter: inconclusive

How did COc1ccccc1OCCCn1cc(C(=O)c2ccco2)c2ccccc21 do in these assays?
SMN2 splice enh: inactive; ELG1 genotoxic: inactive; Rab9 promoter act: inactive; Luc counter: inactive; NPC1 prom act: inconclusive; FLuc counter: 17µM

Results for O=C(CN1CCCC1)Nc1ccc(NC(=O)Nc2ccccc2)cc1 ?
ELG1 genotoxic: inactive; Rab9 promoter act: inconclusive; Luc counter: inactive; NPC1 prom act: inconclusive; FLuc counter: 19µM

How did O=C(C1CC(c2ccc(F)cc2)=NO1)N1CCC2(CC1)OCCO2 (stereo not given) do in these assays?
SMN2 splice enh: inactive; ELG1 genotoxic: 21µM; Rab9 promoter act: inconclusive; Luc counter: inactive; NPC1 prom act: inactive; FLuc counter: 17µM

What do the screens show for `O[N+]1=CC=CCC1=S.On1ccccc1=S.[Zn]`?
SMN2 splice enh: inactive; Luc counter: inactive

What do the screens show for `O=C(O)C(C(=O)O)P(=S)(S)c1ccccc1` (stereo not given)?
SMN2 splice enh: inactive[9.22 µM]; Luc counter: inactive[7.66 µM]

What do the screens show for `CCOC(=O)c1cc2c(cn1)[nH]c1ccccc12`?
SMN2 splice enh: inconclusive; ELG1 genotoxic: inactive; Rab9 promoter act: inactive; Luc counter: inactive; NPC1 prom act: inconclusive; FLuc counter: 15µM

What do the screens show for `ClCC(Cl)Cl`?
SMN2 splice enh: inactive

What do the screens show for `O=C(N/N=C/c1c(O)n(C2CC2)c(=S)[nH]c1=O)c1ccccc1O`?
SMN2 splice enh: inconclusive; ELG1 genotoxic: inactive; Rab9 promoter act: inconclusive; Luc counter: inactive; NPC1 prom act: inconclusive; FLuc counter: 15µM

Results for O=C1NC(=O)C(=Cc2cc(Cl)ccc2OCc2ccc(C(=O)O)cc2)C(=O)N1 ?
SMN2 splice enh: inactive; ELG1 genotoxic: inactive; Rab9 promoter act: inactive; Luc counter: inactive; NPC1 prom act: inactive; FLuc counter: 24µM

Results for C[n+]1c(/C=C\c2ccc(O)c3ncccc23)[se]c2ccccc21 ?
SMN2 splice enh: inactive[9.22 µM]; Luc counter: inactive[7.66 µM]

Results for COC(=O)c1c(C)ccc2c(O)c3c(cc12)C(=O)c1c2c(cc(O)c1C3=O)[C@@]1(C)O[C@@](C)(O2)[C@@H](O)[C@H](N(C)C)[C@H]1O ?
SMN2 splice enh: inactive[9.22 µM]; Luc counter: inactive[7.66 µM]

How did COc1cc(/C=N/NC(=O)CN2CCCCC2)ccc1OCc1ccccc1 do in these assays?
SMN2 splice enh: inconclusive; ELG1 genotoxic: inconclusive; Rab9 promoter act: inactive; Luc counter: inactive; NPC1 prom act: inactive; FLuc counter: 12µM

What do the screens show for `O=C(c1ccc(Cl)cc1)C1CCCN(Cc2ccon2)C1` (stereo not given)?
ELG1 genotoxic: inactive; Rab9 promoter act: inactive; Luc counter: inactive; NPC1 prom act: inactive; FLuc counter: inactive

What do the screens show for `C(CCOCC1CO1)COCC1CO1` (stereo not given)?
SMN2 splice enh: inactive

Results for O=C(Nc1ccncc1)c1cccn(Cc2ccccc2)c1=O ?
SMN2 splice enh: inactive; ELG1 genotoxic: inactive; Rab9 promoter act: inactive; Luc counter: inactive; NPC1 prom act: inactive; FLuc counter: inactive

Results for O=C(O)[C@H]1[O][Sb][O][C@@H](C(=O)O)C1O (stereo not given in full) ?
SMN2 splice enh: inactive[9.22 µM]; Luc counter: inactive[7.66 µM]
